Measurements reported in PubChem BioAssay (NCATS).
Values without a mark were called inactive. The call rests on the fitted dose curve; in most records, active means well fitted activation curve with a large enough effect; inconclusive means small, poorly fitted or top-dose-only effect; inactive means flat fitted curve, though single readings scatter.

Assay: Confirmation and Secondary Assay for Modulators of Hemoglobin Beta Chain Splicing at IVS2 705 locus (AID 930);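 further: HeLa cells stably expressing the EGFP-705 splicing reporter; GFP fluorescence per well restored by corrected splicing of the IVS2-705 intron in EGFP; % of control where 0% means no effect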
Settings: HeLa EGFP-705 splicing reporter, GFP fluorescence, 48 h; series mostly up to 46.1 µM; activation: at the top concentration
How it was run: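 Read-out: total peak GFP fluorescence per well (488 nm excitation, 500-520 nm emission) by laser-scanning cytometry. Cells: HeLa EGFP-705 splicing reporter, 2 days compound exposure in Optimem/2% FCS.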

Compound | activation
CS(=O)(=O)c1ccc(C2=C(c3ccccc3)C(=O)OC2)cc1 | 3.25%
CC1(C)OC2CC3C4CC(F)C5=CC(=O)C=CC5(C)C4C(O)CC3(C)[C@]2(C(=O)CO)O1 (stereo not given in full) | 0.535%
Cc1cc2nc3c(=O)[nH]c(=O)nc-3n(CC(O)C(O)C(O)CO)c2cc1C (stereo not given) | 24.7%
OC(c1cc(C(F)(F)F)nc2c(C(F)(F)F)cccc12)C1CCCCN1 (stereo not given) | 1.21%
CC(NCCc1ccc(O)cc1)C(O)c1ccc(O)cc1 (stereo not given) | 1.31%
COc1ccnc(CS(=O)c2nc3ccc(OC(F)F)cc3[nH]2)c1OC (stereo not given) | 1.12%
NCC1CCC(C(=O)O)CC1 (stereo not given) | 0.725%
COc1ccc2ccc(=O)oc2c1CC=C(C)C | 0.269% [at 38.3 µM]
CCC(c1ccc(O)cc1)C(CC)c1ccc(O)cc1 (stereo not given) | -0.0344%
O=C1C(CCC(O)c2ccc(F)cc2)C(c2ccc(O)cc2)N1c1ccc(F)cc1 (stereo not given) | 1.93%
